Rows were chosen to be rich in hits. Some 11% of all compounds tested hit in one or more screens of this group.
OTUD3 block: human OTUD3 deubiquitinase inhibition. purified OTUD3, Ub-rhodamine fluorescence, 2 h. 0.7% of 47,000 active. inhibition, % at 25 µM
USP28 block: blocks human USP28 ubiquitin-rhodamine cleavage. AID 1645857. Q96RU2. purified USP28, Ub-rhodamine cleavage fluorescence, 30 min. inhibition, % at 25 µM. 3% of 47,000 active
USP17 block: inhibitors of human USP17 deubiquitinase; A8MUK1; purified USP17, Ub-rhodamine cleavage fluorescence, 3 h; inhibition, % at 50 µM; 6.5% of 47,000 active; AID 1645855
USP30 inh: blocks human USP30 ubiquitin-rhodamine cleavage; Q70CQ3; purified USP30, Ub-rhodamine cleavage fluorescence; inhibition, % at 25 µM; 5.3% of 47,000 active
Target sequence (Q70CQ3 whole entry, looked up): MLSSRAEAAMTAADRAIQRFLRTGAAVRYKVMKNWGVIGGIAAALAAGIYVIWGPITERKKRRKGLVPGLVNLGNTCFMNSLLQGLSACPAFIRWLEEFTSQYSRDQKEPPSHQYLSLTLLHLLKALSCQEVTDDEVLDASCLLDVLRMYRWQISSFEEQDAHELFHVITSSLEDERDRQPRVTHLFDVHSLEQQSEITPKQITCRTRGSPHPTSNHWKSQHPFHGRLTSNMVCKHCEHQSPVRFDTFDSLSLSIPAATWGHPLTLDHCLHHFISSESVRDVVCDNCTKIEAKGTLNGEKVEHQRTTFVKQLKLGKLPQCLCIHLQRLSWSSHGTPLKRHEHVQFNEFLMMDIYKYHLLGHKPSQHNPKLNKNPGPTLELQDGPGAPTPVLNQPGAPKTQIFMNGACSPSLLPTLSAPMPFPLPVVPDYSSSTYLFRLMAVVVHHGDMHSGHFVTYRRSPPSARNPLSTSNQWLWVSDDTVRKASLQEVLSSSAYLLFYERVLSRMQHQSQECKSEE
* marks the source's active call; other numbers are inactive results; / = not tested or not shown. Cut-off read from the data, not from the text of the source: active = inhibition above about 30%; inactive = the rest.

SMILES | OTUD3 block | USP28 block | USP17 block | USP30 inh
Cc1ccc(CC(=O)N2CCc3c(c(-c4nc(C)no4)nn3C)C2)cc1 | 3.5 | -3.4 | 0.0 | 5.0
O=C1CC(C(=O)Nc2ccccc2)n2nc(-c3ccccc3)cc2N1 (configuration not stated) | 7.1 | 12.5 | 11.4 | 34.4*
Cc1nc(-c2cncc(-c3ccc(F)cc3)c2)cc(N2CCC(O)CC2)n1 | -10.9 | -8.8 | -10.8 | -11.9
Cc1ccc(Cn2c(=O)n(CCC(=O)NCCc3ccccc3)c(=O)c3ccccc32)cc1 | 24.6 | 29.8 | 46.4* | 63.1*
NCC(=O)N1CCCC2(Cc3ccccc3CN2S(=O)(=O)c2ccccc2)C1 (configuration not stated) | 16.1 | 12.3 | -8.5 | 43.9*
CCCCCSc1ncnc2c1sc1nc(C(C)C)c3c(c12)CCC3 | -5.6 | -10.1 | -26.6 | -14.2
Cc1ccc(NC(=O)c2cc3c(s2)-c2ccccc2OC3)c(Cl)c1 | 17.8 | 13.9 | 26.6 | 41.4*
Cc1noc(-c2cc(=O)n(CC(=O)NCc3ccccc3F)c3ccccc23)n1 | 2.9 | 7.7 | 58.5* | 46.4*
CC(C)(C)C(=O)NC(c1ccccc1)c1nnc(N2CCOCC2)o1 (configuration not stated) | 12.4 | 73.7* | 3.7 | 2.9
C=C1CCC2[C@](C)(CCC[C@]2(C)C(=O)OC)[C@H]1CCc1ccoc1CNC(C)C (some centres not stated) | 30.3* | 24.2 | 18.4 | 23.9
COc1ccc(NC(=O)Cn2cc(C(=O)c3ccccc3)c(=O)c3cc(Cl)ccc32)cc1OC | -7.8 | -15.7 | -1.4 | -10.7
O=C(NCc1cccc(F)c1)NC1CCN(c2ccccc2)C1=O (configuration not stated) | 7.6 | 10.3 | 44.2* | 19.7
COc1ccc(CNC(=O)[C@H](C)N2C(=O)N3CCc4c([nH]c5ccc(OC)cc45)[C@@]3(C)C2=O)cc1 | -7.4 | 32.7* | 50.2* | -41.8
COc1ccc(CCNC(=O)[C@H](C)NC(=O)c2cc3c([nH]c4ccccc43)c(C)n2)cc1 | -30.0 | 8.8 | 33.9* | -158.7
CCc1nccn1Cc1noc(-c2ccc3c(c2)OCO3)n1 | 14.1 | 48.0* | 18.2 | 25.1
Cc1ccccc1CNC(=O)CCn1cnc2c(-c3ccccc3)noc2c1=O | 20.5 | 5.6 | -8.8 | 42.9*
CC(C)c1ccc(N2CCN(Cc3ccc(F)cc3F)C2=O)cc1 | -2.6 | 21.1 | -12.8 | 8.2
FC(F)(F)c1ccc(-c2nc(-c3ccc4c(c3)OCCCO4)cs2)cc1 | 16.0 | 10.8 | 19.1 | 33.4*
Cc1occ2c1C(=O)c1c(O)ccc(O)c1C2 | 93.6* | 89.2* | 94.8* | 57.5*
CCOC(=O)c1ccc(NC(=O)C2CCCN(c3nc(-c4ccc(OC)cc4)no3)C2)cc1 (configuration not stated) | 13.7 | 19.4 | 18.8 | 37.4*
Cc1cc(Nc2cc(F)ccc2F)n2nc(-c3ccco3)nc2n1 | -20.0 | 5.5 | -4.4 | -77.6
CN(C)C(=O)C1(Cc2cc(-c3ccccc3)no2)CCCN(C(=O)C2CCCC2)C1 (configuration not stated) | -11.5 | -14.1 | 0.1 | -17.5
COc1ccc(NC(=O)CCCCn2c(=O)c3ccccc3n(Cc3cccc([N+](=O)[O-])c3)c2=O)cc1 | 20.4 | 16.8 | 33.2* | 10.5
O=C1COC2(CCN(Cc3ccncc3)CC2)CN1c1cncnc1 | -3.8 | -14.8 | -17.6 | -15.7
COCCCNc1ncc(-c2cc(C)no2)c(-c2ccco2)n1 | 4.9 | 0.4 | -0.5 | -0.9
SMILES | OTUD3 block | USP28 block | USP17 block | USP30 inh
CCc1ccc(Nc2cc(C(=O)NC3CCCC3)c3ccccc3n2)cc1 | -4.5 | -9.8 | -4.5 | -13.3
Cc1cnnn1-c1ccc(C(=O)Nc2cccc(Cl)c2)cc1 | 11.3 | 22.8 | 80.4* | 54.2*
COc1ccc(-c2noc(N3CCCC(C(=O)Nc4cccc(OC)c4)C3)n2)cc1 (configuration not stated) | -0.3 | 0.6 | 22.4 | -0.8
CC1(C2CCN(c3cccc(F)c3C#N)CC2)NC(=O)NC1=O (configuration not stated) | 16.3 | 15.5 | 10.8 | 31.8*
CCC(O)CNc1ncnc2c1sc1nc(C)c3c(c12)CC(C)(C)OC3 (configuration not stated) | 6.2 | 3.1 | 5.5 | -6.8
Cc1nc2cc(N3CCC(C(=O)N4CCN(c5ccccn5)CC4)CC3)cnc2nc1C | -74.8 | -92.5 | -142.9 | -326.0
O=C(COc1ccc([N+](=O)[O-])cc1)NCC(c1ccco1)N1CCCC1 (configuration not stated) | 5.2 | 0.0 | -9.4 | 5.5
COc1ccc(-c2cc3nc([C@H](C)NC(=O)COc4ccccc4F)nn3cn2)cc1 | 22.7 | 12.4 | 38.0* | 46.7*
Cc1ccc2c(c1)C(C[C@H]1CN(C(=O)C3CC3)CC[C@H]1CC(=O)O)=NCC2 | -6.1 | 1.1 | 6.5 | -14.4
CCc1cc(=O)n(CC(=O)NCc2ccc(F)cc2)c(N2CCOCC2)n1 | 12.5 | 5.9 | 22.2 | 30.8*
